Screening results deposited in PubChem by National Center for Advancing Translational Sciences (NCATS).
A selection: hits, their analogues and other compounds. The true share with any hit is near 9.9%.
MCF10A rereplic: A quantitative high throughput screen for small molecules that induce DNA re-replication in MCF 10a normal breast cells; MCF 10A DNA re-replication, Hoechst nuclear intensity, 48 h; Potency, µM (titrated, usually from 46.1 µM), actives largely listed as activators; hit rate 2.9% among 350,000; AID 624296, 2012; also: nearly all actives have a fitted effect of over 50% in size
KB-V1 cytotox: qHTS assay for MDR1-selective chemotherapeutics: Primary screen using the drug-selected MDR subline cells KB-V1; KB-V1 MDR cells viability, CellTiter-Glo, 72 h; hit rate 3.4% among 400,000; Potency, µM (top dose mostly 46.1 µM), actives largely listed as cytotoxic; AID 1347076, 2019; also: nearly all actives have a fitted effect of over 60% in size
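Luminescent ATP read-out (CellTiter-Glo, 10 min) measures survival of drug-selected KB-V1 MDR cells after 72 h, 37 degrees C compound exposure. Medium: phenol-red-free DMEM, 10% FBS. Values from fitted concentration-response curves.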
IL-1B inflam inh: qHTS for Inhibitors of Inflammasome Signaling: IL-1-beta AlphaLISA Primary Screen. hit rate 4.7% among 360,000. THP-1 LPS/ATP IL-1B secretion, AlphaLISA, 16 h; hits give low values. activity change, % at 57.5 µM; in the data active = activity change below about -50%; inconclusive = mostly about -30% to -49%
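Secreted IL-1B measured by AlphaLISA bead assay after 16 h compound exposure of THP-1 cells; compounds (final up to 57.5 uM) added 1 h before LPS (250 ng/mL) and ATP (1.25 mM) stimulation; lower signal means less secretion.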
SW480 rerep: A quantitative high throughput screen for small molecules that induce DNA re-replication in SW480 colon adenocarcinoma cells | SW480 DNA re-replication, Hoechst DNA content imaging, 48 h | Potency, µM (highest dose often 46.1 µM), most hits filed as activators | hit rate 1.8% among 340,000; also: nearly all actives have a fitted effect of over 55% in size
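First, 250 cells per well were seeded. Next, compound or vehicle (23 nL) was pinned in, plates sat 48 hr at 37 C. Finally Hoechst was added for 40 min before fluorescence scanning.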
KB-3-1 tox: qHTS assay for MDR1-selective chemotherapeutics: Primary screen using the parental adenocarcinoma cell KB-3-1. KB-3-1 viability, CellTiter-Glo ATP luminescence, 72 h. Potency, µM (titrated, usually from 46.1 µM), hits mostly cytotoxic. hit rate 1.4% among 400,000. AID 1347075, 2019; also: nearly all actives have a fitted effect of over 60% in size
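Here the drug-naive KB-3-1 line serves as comparator for MDR sub-line selectivity; cells received compound titrations, 72 h at 37 °C, then CellTiter-Glo readout.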
A number is an active result; i = inactive; ? = inconclusive; nt = not tested or not shown; [ ] = remark or other dose. Unless noted, calls follow the shape of the dose curve; as a rule, active = well fitted curve in the direction sought with a large enough effect; inconclusive = small, poorly fitted or top-dose-only effect, or another doubt; inactive = no such curve, though single readings can be large; an effect the other way counts as inactive or inconclusive.

SMILES | MCF10A rereplic | KB-V1 cytotox | IL-1B inflam inh | SW480 rerep | KB-3-1 tox
CCCOc1ccc(C(=O)C(CN2CCOCC2)c2ccccc2)cc1 (centres undefined) | 17.8µM | ? | -96.9 | 11.2µM | ?
CCCCNC(=O)CCn1c(=O)c2ccccc2n(Cc2ccc(Cl)cc2)c1=O | i | 14.6µM | i | ? | i
CC(C)C[C@@H](COCc1ccc(C(F)(F)F)cc1)N1CCN(C(=O)c2ccc(C(F)(F)F)cc2)CCC1=O | nt | i | -76 | nt | ?
CC(C)CCNC(=O)c1cnc2sc(N3CCCCC3)nn2c1=O | nt | i | nt | nt | i
CCc1ccc(C(=O)CSc2nnc(C3CC3)n2C2CC2)cc1 | i | 12µM | i | i | i
Cc1ccc(Cn2c(C)cc3c(c2=O)C(c2cccs2)C(C#N)=C(N)O3)cc1 (centres undefined) | ? | i | i | i | i
O=C1C(Nc2cccc(O)c2)=C(N2CCCCC2)C(=O)c2ccccc21 | i | i | -84 | i | ?
Cc1cc(C(=O)COc2ccccc2Cl)c(C)n1-c1ccc2c(c1)OCO2 | ? | 13µM | i | ? | 18µM
COc1ccc(-c2nc3ccccc3c(=O)n2NC(=O)Cc2ccccc2)cc1 | i | 14.6µM | i | i | i
COC(=O)CCC(NS(=O)(=O)OCC(Cl)(Cl)Cl)c1ccccc1 (centres undefined) | i | i | i | i | i
CC(=O)Cc1nsc(NC(=O)c2ccc(-c3cccc(C(F)(F)F)c3)o2)n1 | 13µM | 5.8µM | i | ? | ?
O=C1NC(=O)/C(=C\c2ccc(O)cc2O)S1 | i | ? | ? | i | i
CC(C)OC(=O)CSc1nnc(-c2ccc(O)cc2)n1Cc1ccccc1 | i | i | i | i | i
CC(C)(C)OC(=O)N[C@@H](Cc1ccccc1)c1nnc(SCC(N)=O)o1 | i | i | i | i | i
CCN(CC(=O)Nc1c(F)cccc1F)C(=O)/C=C/c1ccc(S(=O)(=O)N2CCCCCC2)cc1 | i | ? | -58 | i | ?
COc1ccc(Cc2noc(CN3CCN(c4ccc(Cl)cn4)CC3)n2)cc1OC | i | 3.26µM | ? | i | ?
CC(C)c1nnc2n1N=C(c1ccc(Cl)cc1)CS2 | i | i | i | i | i
Nc1cc(N)nc(SCCOc2ccccc2F)n1 | i | 23.1µM | i | i | i
COc1cc2c(cc1OC)CN(C(=O)c1cc3ccccc3oc1=O)CC2 | ? | 4.6µM | i | ? | ?
CCOC(=O)c1c(O)c2cc(Cl)ccc2n(CC)c1=O | i | i | nt | ? | i
c1ccc(-c2csc3ncnc(N4CCc5ccccc5C4)c23)cc1 | ? | 16µM | i | ? | ?
Cc1cc(C)n2nc(SCC(=O)Nc3cccc(C(F)(F)F)c3)nc2n1 | nt | 21µM | nt | nt | ?
O=C(COC(=O)CNC(=O)c1ccc(Cl)cc1)Nc1cccc(S(=O)(=O)N2CCCC2)c1 | i | i | i | i | i
O=C1CCC(c2ccc3c(c2)CCC3)=NN1 | i | i | i | i | 1.16µM
Cc1c(-c2cccc(Cl)c2)nc2ccccc2c1C(=O)OCC(=O)Nc1ccc2c(c1)OCO2 | i | ? | -59 | i | ?
COc1ccccc1OCCCc1c(C)n[nH]c1C | i | 16µM | i | i | i
COc1ccc(C[C@H]2CN3C(=NC[C@@H]3Cc3ccccc3)N2CCNC(=O)c2ccc(C)c(Br)c2)cc1 | i | ? | -52 | i | ?
